Screens from PubChem.
PTHR1 agonist: qHTS for PTHR1 Agonists: Primary Screen; 410,000 tested, 0.075% active; HEK293 GP2 PTHR1 cells, GloSensor cAMP luminescence, 1 h; Potency, µM (top dose mostly 115 µM), for the others: at the highest dose activation, most hits filed as activators; Parathyroid hormone/parathyroid hormone-related peptide receptor (Homo sapiens), Q03431; AID 743266, 2014; also: potency is read from the fitted curve at half-maximal effect; nearly all actives have a fitted effect of over 55% in size
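HEK-293-derived GP2 cells expressing PTHR1 and a GloSensor cAMP reporter, 3,000/well, plated overnight, given luciferin plus IBMX (each 0.5 mM as added) for 1 h at 37 °C, then compound for 1 h at 37 °C. Luminescence was read after 15 min at room temperature.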
TRPML1 ag: qHTS for Agonists of the Human Mucolipin Transient Receptor Potential 1 (TRPML1) | Mucolipin-1 (Homo sapiens), Q9GZU1 | 410,000 tested, 0.12% active | activation, % (test concentration not listed) | TRPML1-expressing cells, Ca2+ dye fluorescence, FDSS | AID 624414, 2012; in the data active = activation above about 50%; inconclusive = mostly about 30% to 49%; also: 0% is about no effect
Target sequence (Q9GZU1 whole entry, looked up): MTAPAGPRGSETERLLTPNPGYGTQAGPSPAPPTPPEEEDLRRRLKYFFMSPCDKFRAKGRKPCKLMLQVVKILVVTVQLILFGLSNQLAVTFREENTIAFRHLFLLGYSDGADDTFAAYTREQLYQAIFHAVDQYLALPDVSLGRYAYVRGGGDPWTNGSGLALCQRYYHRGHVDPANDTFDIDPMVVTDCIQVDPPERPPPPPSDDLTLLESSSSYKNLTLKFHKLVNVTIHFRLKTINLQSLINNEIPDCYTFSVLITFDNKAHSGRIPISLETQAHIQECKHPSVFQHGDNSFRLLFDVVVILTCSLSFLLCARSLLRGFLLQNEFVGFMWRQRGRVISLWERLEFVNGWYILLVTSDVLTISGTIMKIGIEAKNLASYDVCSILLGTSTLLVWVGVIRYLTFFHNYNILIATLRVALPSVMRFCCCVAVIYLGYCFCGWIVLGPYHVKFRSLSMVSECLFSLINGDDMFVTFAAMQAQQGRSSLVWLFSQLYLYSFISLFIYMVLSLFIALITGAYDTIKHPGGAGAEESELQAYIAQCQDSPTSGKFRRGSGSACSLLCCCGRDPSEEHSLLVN
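Cells: TRPML1-DL, 1X Tet inducer, ~16 h at 37 degrees C/5% CO2. Dye: ABD Ca8 no-wash + quencher, 45-90 min RT. Read: 10 s baseline, compound add, 110 s agonist phase; 54-4 EC80 (4uM final), 110 s antagonist phase.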
GLP1R cytotox: qHTS of GLP-1 Receptor Inverse Agonists: Cytotox Screen | AID 624418, 2012 | HEK293 cAMP-luciferase reporter cells, luminescence, 24 h | Potency, µM (highest dose often 38.3 µM), inactives show at the top dose activity change, negative = inhibition, most hits filed as inhibitors | 410,000 tested, 0.13% active;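 also: loss of luciferase light is scored as toxicity; potency is read from the fitted curve at half-maximal effect; % is scaled to controls: 0 for no effect and ±100 for the full control effect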
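Step one: seed cells (200 cells/uL, DMEM with 10% Nu serum, 1% pen-strep). Step two: 12-hour incubation at 37 deg C. Step three: pin 23 nL compound, incubate 24 hr. Step four: add luciferase reagent, read luminescence 12 min later.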
TRPML1 inh: qHTS for Inhibitors of the Human Mucolipin Transient Receptor Potential 1 (TRPML1); activity change, negative = inhibition, % (no concentration beside the values); TRPML1-inducible cells, Ca2+ dye fluorescence, FDSS; active compounds read low; inhibition of EC80 agonist-evoked calcium signal; 390,000 tested, 0.02% active; in the data active = activity change below about -50%; inconclusive = between about -30% and that limit;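 also: stimulus is agonist 54-4 at its EC80 concentration; % is scaled to controls: 0 for no effect and ±100 for the full control effect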
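Calcium fluorescence in TRPML1-DL cells induced overnight with Tet: a 110 s read after compound pin addition, then a 110 s antagonist read after challenge with 54-4 at 4 uM final (EC80).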
TRHR agonist-1: qHTS for Small Molecule Agonists and Allosteric Enhancers of Human TRH Receptor: Primary Screen for Agonists | Thyrotropin-releasing hormone receptor (Homo sapiens), P34981 | TRHR cells, calcium flux fluo-8, FDSS agonist mode | activation, % at 2 µM | 360,000 tested, 0.18% active; in the data active = activation above about 30%; also: 0% is about no effect
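In this calcium-flux screen, cells bearing human TRHR are dye-loaded with fluo-8, baselined for 10 cycles, then exposed to library compounds; positive kinetic calcium responses during the agonist phase mark hits, with TRH as control.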
TRHR enhancer-1: qHTS for Small Molecule Agonists and Allosteric Enhancers of Human TRH Receptor: Primary Screen for Enhancers; AID 493056, 2011; 360,000 tested, 0.66% active; enhancement, % at 2 µM; TRHR cells, fluo-8 calcium fluorescence, EC20 TRH enhancement; Thyrotropin-releasing hormone receptor (Homo sapiens), P34981; in the data active = enhancement above about 30%; also: 0% is about no effect
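Enhancer read-out: after compound pinning and an initial kinetic agonist-mode read, an EC20 of TRH (10 nM final) was injected and fluo-8 calcium signal (Ex 480/Em 530) followed at 1 s/cycle for 100 cycles in TRHR-expressing cells.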
TRHR enhancer-2: qHTS for Small Molecule Agonists and Allosteric Enhancers of Human TRH Receptor: Confirmation Screen for Enhancers; shares compounds with TRHR enhancer-1; TRH receptor cell assay, enhancer confirmation qHTS; activity change, negative = inhibition, % at 46.1 µM; 970 tested, under 10 active; AID 493076, 2011;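 also: compound effect scored on response to added TRH at EC20 of 10 nM; 0% is about no effect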
TRHR agonist-2: qHTS for Small Molecule Agonists and Allosteric Enhancers of Human TRH Receptor: Confirmation Screen for Agonists; shares compounds with TRHR enhancer-1; TRHR-expressing cells, agonist activation read-out; Potency, µM (top dose mostly 46.1 µM), for inactives: at the highest dose activation, hits mostly activators; 970 tested, 8% active; also: potency is read from the fitted curve at half-maximal effect; 0% is about no effect; nearly all actives have a fitted effect of over 75% in size
* hit, by the source's call; i = inactive; ? = inconclusive; / = not tested or not shown; [ ] = remark or other dose. Compounds with a hit are over-represented: about 0.93% of the library has one in this group of screens. Unless noted, calls follow the shape of the dose curve; as a rule, active = well fitted curve in the direction sought with a large enough effect; inconclusive = small, poorly fitted or top-dose-only effect, or another doubt; inactive = no such curve, though single readings can be large; an effect the other way counts as inactive or inconclusive.

SMILES | PTHR1 agonist | TRPML1 ag | GLP1R cytotox | TRPML1 inh | TRHR agonist-1 | TRHR enhancer-1 | TRHR enhancer-2 | TRHR agonist-2
OC(CBr)C[n+]1cc(Br)cc2ccccc21 (centres undefined) | / | 0 | / | / | / | / | / | /
CC(=O)Nc1cc([N+](=O)[O-])cc(NC(C)=O)c1NC(C)=O | / | 0 | / | / | / | / | / | /
CC(C)(C)OC(=O)NCc1nnc(C(C(=O)OCc2ccccc2)c2ccccc2)s1 (centres undefined) | / | / | / | / | -1 | 1 | / | /
O=C1CC(c2ccccc2)Sc2nc3ccccc3n21 (centres undefined) | -90% | 2 | 4% | -14 | -1 | 42* | -10 | 1%
COc1cc(/C=C2\SC(=N)N(c3ccc4c(c3)OCO4)C2=O)cc(OC)c1O | i | 4 | -40% | 16 | 45* | 5 | 1 | ?
Cc1ccccc1N1C(=O)c2cccc3c(N(C)CCO)ccc(c23)C1=O | i | 0 | 68% | 5 | 41* | 0 | 1 | 18µM*
Cc1ccc(C(=O)CSc2nnc(C(C)C)n2C)cc1C | -10% | 0 | 2% | 3 | -1 | 42* | -6 | -1%
COc1ccc(NC(=O)COc2ccc3c(c2)CCC3)cc1 | -23% | -1 | -8% | 9 | 0 | 42* | -6 | 0%
COc1ccc(N=c2nc(-c3ccccc3)n(-c3ccc(C)cc3)s2)cc1 | / | 0 | / | / | / | / | / | /
COc1ccccc1N1CCN(C(=O)CSc2nc3ccccc3nc2N2CCC(C)CC2)CC1 | -21% | 1 | -1% | -11 | 0 | 54* | -4 | 0%
C/C(=N\NC(=O)CSc1nnc(C)s1)c1ccc(Cl)cc1 | i | 1 | -16% | -30 | 0 | 43* | -2 | 1%
Cc1cc(C(=O)COC(=O)c2cc(O)c3ccccc3c2O)c(C)n1CC1CCCO1 (centres undefined) | -25% | -1 | -3% | 10 | 1 | 47* | -3 | 0%
COc1cccc(/C=N/NC(=S)NCCc2ccccc2)c1OC | -25% | 4 | -14% | 35 | 0 | 1 | / | /
Nc1[nH]nc2nc3ccccc3cc12 | i | 1 | -6%[7.66 µM] | 10 | 0 | 69* | 7 | 1%
CN1CCC(=NNC(=O)CSc2ccc(Cl)cc2)CC1 | i | 0 | -3% | 30 | 0 | 44* | -5 | 0%
CCc1ccc(NC(=S)N2CCN(C)CC2)cc1 | i | 1 | -10% | 13 | 1 | 58* | 4 | -1%
Cc1cccc(C(=O)NCC(=O)OCC(=O)c2ccc3ccccc3c2)c1 | / | 0 | / | / | / | / | / | /
CCSc1ccccc1C(=O)N1CCN(c2ccccc2F)CC1 | i | 1 | -4% | -11 | 0 | 42* | 6 | -1%
CCCCCn1c(=O)c(C(=O)c2ccccc2)nc2ccccc21 | i | 2 | 1% | 16 | 0 | -8 | / | /
CCOc1ccc2oc(C(=O)OCC(=O)N3C(C)CCCC3C)c(C)c2c1 (centres undefined) | -37% | 0 | -23% | 2 | 0 | 1 | / | /
O=c1c2ccccc2nc(-c2ccccc2)n1O | i | 1 | 16% | 16 | / | / | / | /
CCOC(=O)Cn1c(=O)c(F)cn(Cc2ccc(OC)c([N+](=O)[O-])c2)c1=O | i | -1 | -4% | -16 | 1 | 67* | -3 | -1%
Cc1ccc(/C=N/NC(=O)c2ccccc2OCc2cccc(Br)c2)o1 | -31% | 2 | 7%[7.66 µM] | -7 | 0 | 58* | 5 | 1%
N#Cc1nc(Nc2ccc(-c3ccccc3)cc2)nc(NC2CCCC2)n1 | / | / | / | / | 1 | 1 | / | /
O=C(NC1CCCC1)C(c1ccncc1)N(C(=O)c1csnn1)c1ccccc1F (centres undefined) | i | -1 | 1% | 1 | 0 | 28 | / | /
SMILES | PTHR1 agonist | TRPML1 ag | GLP1R cytotox | TRPML1 inh | TRHR agonist-1 | TRHR enhancer-1 | TRHR enhancer-2 | TRHR agonist-2
CCOc1cc(/C=C(/C#N)C(=O)Nc2ccc(O)cc2)cc(Br)c1O | -22% | 9 | ? | 6 | 40* | -4 | 9 | 21µM*
CCCCCN1C=CC=C/C1=C\C=C(C#N)C#N | i | 14 | ? | -1 | 31* | -2 | -4 | 21µM*
CC(C)CC1=NN2C(=N)/C(=C\c3coc4ccccc4c3=O)C(=O)N=C2S1 | -73% | 69* | 2% | -19 | 25 | 14 | 0 | 2.6µM*
Cc1ccc(NC(=O)CSc2nc3nc(C)c(Br)cc3[nH]2)cc1F | -21% | 2 | 4% | -4 | 0 | 81* | -8 | 0%
C#CCN(C1CCCC1)S(=O)(=O)C=C | / | -1 | / | / | / | / | / | /
OC(COc1ccccc1)CN1CCCCCC1 (centres undefined) | 27% | 0 | 8%[7.66 µM] | -2 | 1 | 42* | ? | 1%
O=C(COC(=O)c1cn(-c2ccccc2)nc1-c1ccc(F)cc1)Nc1ncc(Cl)cc1Cl | i | 2 | 8% | -8 | 0 | -5 | / | /
Cc1ccccc1CN1[C@H]2CCCC[C@@H]2OCCS1(=O)=O | / | -1 | / | / | / | / | / | /
O=C(CCN1C(=O)C2CCCCC2C1=O)N1CCN(S(=O)(=O)c2cccc(F)c2)CC1 (centres undefined) | i | 0 | 2% | -11 | 0 | 30 | / | /
